Experimental data reported in PubChem BioAssay AID1508601 (ICCB-Longwood Screening Facility, Harvard Medical School, 2020).
The campaign covered roughly 5,700 compounds. About 85 (1%) were called active. Rule as the data show it: active = p53-positive nuclei above about 36% (passing the limit was not always enough); inactive = the rest. The entries come from a sample that favours actives as a whole.

Columns and labels:
[1] = nuclear p53 accumulation, HPV+ cells – imaging, p53-positive nuclei imaging, 24 h, 48 h (AID 1508601); conditions: 24/48 h
[2] = target: Cellular tumor antigen p53 (Homo sapiens) (UniProt P04637); assay: as above; conditions: 24/48 h, stronger effect = higher value
Cellular tumor antigen p53 (Homo sapiens), sequence (P04637 whole entry, looked up): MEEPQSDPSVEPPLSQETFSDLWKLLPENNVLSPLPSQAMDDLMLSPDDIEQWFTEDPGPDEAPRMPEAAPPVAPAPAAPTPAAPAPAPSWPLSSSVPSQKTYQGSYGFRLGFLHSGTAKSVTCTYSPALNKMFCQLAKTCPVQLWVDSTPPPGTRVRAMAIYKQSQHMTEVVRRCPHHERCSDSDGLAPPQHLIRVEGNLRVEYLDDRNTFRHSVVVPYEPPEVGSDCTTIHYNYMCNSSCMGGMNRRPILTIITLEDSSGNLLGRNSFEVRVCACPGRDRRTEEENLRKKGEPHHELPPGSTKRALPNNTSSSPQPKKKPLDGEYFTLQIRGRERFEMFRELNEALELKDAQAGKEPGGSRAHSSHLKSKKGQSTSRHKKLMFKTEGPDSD

Q: Which results are given for `CC(=O)OC1C(=O)[C@]2(C)C(O)CC3OC[C@@]3(OC(C)=O)C2C(OC(=O)c2ccccc2)[C@]2(O)CC(OC(=O)C(O)C(NC(=O)c3ccccc3)c3ccccc3)C(C)=C1C2(C)C` (some centres undefined)?
A: nuclei count, normalised ([1]; measured here: cell number at 24 h, Library stock concentration: 500 nM): 124%; nuclei count, normalised ([1]; measured here: cell number at 24 h, Library stock concentration: 1.5 uM): 89.9%; nuclei count, normalised ([1]; measured here: cell number at 24 h, Library stock concentration: 4.6 uM): 58.2%; nuclei count, normalised ([1]; measured here: cell number at 24 h, Library stock concentration: 13.7 uM): 49%; nuclei count, normalised ([1]; measured here: cell number at 24 h, Library stock concentration: 41 uM): 47.4%; nuclei count, normalised ([1]; measured here: cell number at 24 h, Library stock concentration: 123 uM): 43.5%; nuclei count, normalised ([1]; measured here: cell number at 24 h, Library stock concentration: 370 uM): 42%; nuclei count, normalised ([1]; measured here: cell number at 24 h, Library stock concentration: 1.111 mM): 43.9%; nuclei count, normalised ([1]; measured here: cell number at 24 h, Library stock concentration: 3.33 mM): 33.4%; nuclei count, normalised ([1]; measured here: cell number at 24 h, Library stock concentration: 3.333 mM): 39.5%; nuclei count, normalised ([1]; measured here: cell number at 24 h, Library stock concentration: 10 mM): 44%; nuclei count, normalised ([1]; measured here: cell number at 48 h, Library stock concentration: 500 nM): 119%; nuclei count, normalised ([1]; measured here: cell number at 48 h, Library stock concentration: 1.5 uM): 71.2%; nuclei count, normalised ([1]; measured here: cell number at 48 h, Library stock concentration: 4.6 uM): 36.2%; nuclei count, normalised ([1]; measured here: cell number at 48 h, Library stock concentration: 13.7 uM): 29.7%; nuclei count, normalised ([1]; measured here: cell number at 48 h, Library stock concentration: 41 uM): 28.6%; nuclei count, normalised ([1]; measured here: cell number at 48 h, Library stock concentration: 123 uM): 29.2%; nuclei count, normalised ([1]; measured here: cell number at 48 h, Library stock concentration: 370 uM): 26.7%; nuclei count, normalised ([1]; measured here: cell number at 48 h, Library stock concentration: 1.111 mM): 28.6%; nuclei count, normalised ([1]; measured here: cell number at 48 h, Library stock concentration: 3.33 mM): 27.2%; nuclei count, normalised ([1]; measured here: cell number at 48 h, Library stock concentration: 3.333 mM): 26.4%; nuclei count, normalised ([1]; measured here: cell number at 48 h, Library stock concentration: 10 mM): 28.4%; p53-positive nuclei, normalised ([2]; Library stock concentration: 500 nM): 0.615% (inactive); p53-positive nuclei, normalised ([2]; Library stock concentration: 1.5 uM): 7.83% (inactive); p53-positive nuclei, normalised ([2]; Library stock concentration: 4.6 uM): 11.3% (inactive); p53-positive nuclei, normalised ([2]; Library stock concentration: 13.7 uM): 5.37% (inactive); p53-positive nuclei, normalised ([2]; Library stock concentration: 41 uM): 2.36% (inactive); p53-positive nuclei, normalised ([2]; Library stock concentration: 123 uM): 1.56% (inactive); p53-positive nuclei, normalised ([2]; Library stock concentration: 370 uM): 0.755% (inactive); p53-positive nuclei, normalised ([2]; Library stock concentration: 1.111 mM): 1.14% (inactive); p53-positive nuclei, normalised ([2]; Library stock concentration: 3.33 mM): -0.197% (inactive); p53-positive nuclei, normalised ([2]; Library stock concentration: 3.333 mM): 0.0812% (inactive); p53-positive nuclei, normalised ([2]; Library stock concentration: 10 mM): 0.227% (inactive); p53-positive nuclei, normalised ([2]; measured here: p53 positive nuclei at 24 h, Library stock concentration: 500 nM): -0.0449%; p53-positive nuclei, normalised ([2]; measured here: p53 positive nuclei at 24 h, Library stock concentration: 1.5 uM): 0.807%; p53-positive nuclei, normalised ([2]; measured here: p53 positive nuclei at 24 h, Library stock concentration: 4.6 uM): 1.13%; p53-positive nuclei, normalised ([2]; measured here: p53 positive nuclei at 24 h, Library stock concentration: 13.7 uM): -0.0184%; p53-positive nuclei, normalised ([2]; measured here: p53 positive nuclei at 24 h, Library stock concentration: 41 uM): 0.131%; p53-positive nuclei, normalised ([2]; measured here: p53 positive nuclei at 24 h, Library stock concentration: 123 uM): 0.31%; p53-positive nuclei, normalised ([2]; measured here: p53 positive nuclei at 24 h, Library stock concentration: 370 uM): 0.493%; p53-positive nuclei, normalised ([2]; measured here: p53 positive nuclei at 24 h, Library stock concentration: 1.111 mM): 0.16%; p53-positive nuclei, normalised ([2]; measured here: p53 positive nuclei at 24 h, Library stock concentration: 3.33 mM): -0.232%; p53-positive nuclei, normalised ([2]; measured here: p53 positive nuclei at 24 h, Library stock concentration: 3.333 mM): 0.515%; p53-positive nuclei, normalised ([2]; measured here: p53 positive nuclei at 24 h, Library stock concentration: 10 mM): 0.00376%
